Measured values reported in paper PMC4552634, “A New Set of Chemical Starting Points with Plasmodium falciparum Transmission-Blocking Potential for Antimalarial Drug Discovery” (PLoS ONE, 2015).
Among all 13,000 compounds or so, about 3,200 (25%) showed an effect of 50% or more. This is one part of the list.

Tested on: P. falciparum stage V gametocytes
Set-up: BacTiter-Glo ATP luminescence viability of purified stage V gametocytes in 384-well plates, per cent inhibition versus DMSO
Details: 48 h, 5 µM; inhibitor

SMILES | % Inhibition [%]
O=C(Nc1ccc(C(=O)N2CCN(CCN3CCN(c4cccc(C(F)(F)F)c4)CC3)CC2)cc1)c1cc(Cl)cc(Cl)c1 [TCMDC-138146] | -60.88
COc1ccc2nccc(N3CCN(CCNCc4ccc5c(n4)NC(=O)CS5)CC3)c2n1 [TCMDC-141967] | -20.32
COc1ccc2ncc(F)c(CCN3CC[C@@H](CNCc4nc5c(cc4C)SCC(=O)N5)C3)c2n1 [TCMDC-136056] | 97.91
COc1ccc(CNC(=O)NC2CCN(c3ccnc(Nc4ccc(OC)cc4)n3)C2)cc1 (stereo not drawn) [TCMDC-133607] | 11.17
Cc1cc(-c2ccnc(Nc3cccc(C#N)c3)n2)cc(C)c1O [TCMDC-133719] | -73.96
O=C(NC1CCN(CCc2c[nH]c3ccc(F)cc23)CC1)c1ncc(-c2ccccc2)[nH]1 [TCMDC-131972] | 5.191
CN1CCC(N(Cc2ccc(-c3ccc(Cl)cc3)cc2)C(=O)Cn2c(CCc3cccc(F)c3F)cc(=O)c3ccccc32)CC1 [TCMDC-141357] | 111.3
CC(C)(C(=O)Nc1ccc(C2CCC(NCC3CC3)CC2)c(Cl)c1)c1ccc(C(F)(F)F)cc1 (stereo not shown) [TCMDC-134642] | 92.31
COc1ccc2cc(C(C)NC3CCN(c4cccc(NC(=O)c5ccncc5)c4)CC3)ccc2c1 (stereo not shown) [TCMDC-124668] | -18.92
O=C(Nc1ccc(N2CCC(Nc3ccccn3)CC2)cc1)c1cnc(Cl)c(Cl)c1 [TCMDC-134629] | 28.05
O=C(CCNc1ccnc(NCC2CCCCC2)n1)Nc1ccccc1 [TCMDC-134707] | 16.22
CS(=O)(=O)c1ccc(CNCc2cccc(-c3cccc(-c4nc5ccc(F)cc5[nH]4)c3)c2)cc1 [TCMDC-132907] | -11.65
CCOc1ccc(CCC(=O)O)cc1OCC [TCMDC-124302] | 4.043
Cn1c(C2CC3CCC(C2)N3CC2CCC(NC(=O)/C=C/c3ccc(Cl)c(Cl)c3)CC2)nc2ccccc21 (stereo not shown) [TCMDC-140342] | -2.342
COc1cccc(CCc2nc3c(N4CCC(Cc5ccccc5)CC4)cccc3n2CC2CNCCO2)c1 (stereo not shown) [TCMDC-133535] | 83.91
CC[C@H]1CN2CC[C@@H]1C[C@H]2[C@H](O)c1cc(N2CCC(O)(c3ccccc3)CC2)nc2ccc(OC)cc12 [TCMDC-141438] | 44.1
CCNc1cc(C(=O)N[C@@H](Cc2ccccc2)[C@H](O)CNCCC(C)c2ccccc2)cc(N2CCCC2=O)c1 (stereo partly shown) [TCMDC-141683] | 6.791
COc1cccc(CNC(=O)c2cccc(-c3ccc(CN4CCC(N5CCCC5)CC4)cc3)n2)c1 [TCMDC-134416] | 30.7
Cc1ccc2nc(-c3cc(-c4ccc(OCc5ccccc5)cc4)cnc3N)[nH]c2c1 [TCMDC-135839] | -50.65
O=C(Nc1ccc(-c2cccc(-c3nc4ccc(C(F)(F)F)cc4[nH]3)c2)cc1)Nc1ccc(F)c(F)c1F [TCMDC-133228] | -36.32
Cc1cc(OCCCN=C(N)c2ccc3ccccc3c2)c(C(C)C)cc1Cl [TCMDC-137527] | 57.09
CO[C@H](C)[C@H](NC(=O)[C@H](CC(C)C)[C@H](CCC(F)(F)F)N(O)C=O)C(=O)Nc1nccs1 [TCMDC-138190] | 15.4

SMILES | % Inhibition [%]
COc1ccc(OC)c(Cc2cnc3nc(N)[nH]c(=O)c3c2C)c1 [TCMDC-138103] | 16.49
Cn1nc(-c2ccccc2F)c2cc(C(=O)NC3CCN(Cc4ccccc4)CC3)sc21 [TCMDC-123582] | 63.05
CCc1cn(CCS(C)(=O)=O)c2ccc(C(=O)N[C@@H](Cc3ccccc3)[C@H](O)CNC(C)(C)CCCC(C)C)cc12 [TCMDC-135268] | 68.72
O=C1C(C2CCC(c3ccc(Cl)cc3)CC2)=C2OCC3COC2(O3)c2ccccc21 (stereo not drawn) [TCMDC-138169] | 65.18
CCCCCN1CCCC1CNS(=O)(=O)c1ccc(C(=O)Nc2cccc(C(F)(F)F)c2)cc1 (stereo not shown) [TCMDC-133688] | -7.266
CC(C)(C)c1cc(C(=O)Nc2ccc(C(=N)N)cc2)c(O)c(C(C)(C)C)c1 [TCMDC-136316] | 24.98
CC(C)CCN1CCC(Oc2ccc(NC(=O)c3ccccc3)cc2Cl)CC1 [TCMDC-133977] | 11.22
O=C(c1ccc(F)c(F)c1)N1CCOC(CCN2CCC(c3ccccc3)CC2)(c2ccc(Cl)c(Cl)c2)C1 (stereo not shown) [TCMDC-135337] | -91.33
NCCCNc1nc(Nc2cccc(C(N)=O)c2)c2c(=O)[nH]ccc2n1 [TCMDC-135053] | 0.6256
CN1CCCC(CN2CCN(Cc3cccc(-c4csc(-c5nc6ccccc6[nH]5)c4)c3)CC2)C1 (stereo not drawn) [TCMDC-133913] | 1.76
CC(C)(C)C(=O)Oc1ccc(CC2NCCc3cc(OC(=O)C(C)(C)C)c(OC(=O)C(C)(C)C)cc32)cc1OC(=O)C(C)(C)C (stereo not shown) [TCMDC-131452] | -22.51
CCn1ccc2c(N3CCCC3=O)cc(C(=O)N[C@@H](Cc3ccccc3)[C@H](O)CNC(C)(C)CCCC(C)C)cc21 [TCMDC-135313] | 55.34
CCOC(=O)c1ccc(NC(=O)N[C@@H](Cc2ccccc2)C(=O)NC2CCN(Cc3ccc(O)cc3)C2)cc1 (stereo partly shown) [TCMDC-140502] | -28.76
Cc1nc(/N=C(\N)NC(=O)NC2CCCCC2)nc2ccccc12 [TCMDC-123808] | 133.5
CCCCCCOc1ccc(N2C(N)=NC(N)=NC2(C)C)cc1 [TCMDC-137369] | 25.73
CC(C)(C)CCN1CCC(CNC(=O)c2cc(-c3cccc(Cl)c3)cs2)C1 (stereo not drawn) [TCMDC-134426] | 39.67
CN(C)CCN(Cc1ccc(-c2ccc(CNCCc3ccccc3)cc2)nc1)C(=O)CCC1CCCC1 [TCMDC-141402] | 63.7
CNC(=O)C1Cc2c([nH]c3ccc(Br)cc23)C2(CCN(CCc3ccccc3)CC2)N1 (stereo not shown) [TCMDC-141185] | -21.04
OCCN1CCN(Cc2ccc(-c3cccc(-c4nc5ccccc5[nH]4)c3)cc2)CC1 [TCMDC-132540] | 6.462
Cc1nc(-c2nc(N3CCC(O)CC3)ncc2-c2ccsc2)sc1C [TCMDC-133149] | 35.11
Fc1ccc2[nH]c(-c3cccc(-c4ccc(CN5CCC(CCN6CCCCC6)CC5)cc4)c3)nc2c1 [TCMDC-133940] | 104.4
